NS1 inh: qHTS Assay for Inhibitors of Influenza NS1 Protein Function; AID 2326, 2010; Potency, µM (doses to about 46.1 µM), for the others: top-dose activity, positive = more growth; actives 0.4% (n = 270,000); calls by dose curve; also: potency is read from the fitted curve at half-maximal effect; actives are rising curves; nearly all actives have a fitted effect of over 50% in size
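A cell-based growth assay was used: compounds that relieve NS1-induced slow growth of budding yeast raise OD600. Assay medium was yeast nitrogen base with ammonium sulphate and -URA supplement, pH 6.0, with 2% galactose.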
HCV inh: qHTS Assay for Inhibitors of Hepatitis C Virus (HCV); Huh7.5.1 HCVcc-Cre infection, luciferase reporter, 44 h; Potency, µM (titrated, usually from 41.8 µM), for inactives: top-dose activity change, negative = inhibition, most hits filed as inhibitors; actives 3.4% (n = 340,000); also: potency is read from the fitted curve at half-maximal effect; % is scaled to controls: 0 for no effect and ±100 for the full control effect
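Reporter virus HCVcc-Cre (~0.5 moi) infects cells exposed to compound; seeding density 1,000 cells/well with 4 h settling beforehand. Luminescence, 15 sec read, taken 44 h post-infection following a 15 min RT substrate incubation.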
Pf growth 48h: Primary qHTS for delayed death inhibitors of the malarial parasite plastid, 48 hour incubation; P. falciparum luciferase growth in erythrocytes, 48 h; Potency, µM (titrated, usually from 28.7 µM), for inactives: at the top dose activity change, negative = inhibition, most hits filed as inhibitors; actives 5.9% (n = 310,000); also: potency is read from the fitted curve at half-maximal effect; % is scaled to controls: 0 for no effect and ±100 for the full control effect
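Luminescence readout; reporter = integrated firefly luciferase in P. falciparum. RBC culture at 2% hematocrit, 0.1% parasitemia final, 37 C/5% CO2; decreased signal taken as growth inhibition.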
Vaccinia mCherry: qHTS for Stage-Specific Inhibitors of Vaccinia Orthopoxvirus: mCherry Reporter Primary qHTS; Potency, µM (top dose mostly 36.5 µM), without a hit: at the highest dose activity change, negative = inhibition, most hits filed as inhibitors; actives 0.63% (n = 310,000); Vaccinia virus mCherry reporter infection, fluorescence; calls by dose curve; tested in A549 cells; also: potency is read from the fitted curve at half-maximal effect; % is scaled to controls: 0 for no effect and ±100 for the full control effect; nearly all actives have a fitted effect of over 35% in size
Pf growth 96h: Primary qHTS for delayed death inhibitors of the malarial parasite plastid, 96 hour incubation; P. falciparum luciferase reporter growth, 96 h; Potency, µM (titrated, usually from 28.7 µM), for the others: at the highest dose activity change, negative = inhibition, usual class: inhibitors; actives 6.9% (n = 320,000); AID 504834, 2011; also: potency is read from the fitted curve at half-maximal effect; % is scaled to controls: 0 for no effect and ±100 for the full control effect
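Cell-based qHTS: luciferase-tagged P. falciparum in erythrocytes (2% hematocrit, 0.05% parasitemia final) incubated with compounds for 96 hours, 37 C, 5% CO2; luciferase detection reagent then added and luminescence measured.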
VACV Venus inh: qHTS for Stage-Specific Inhibitors of Vaccinia Orthopoxvirus: Venus Reporter Primary qHTS | Vaccinia virus Venus reporter expression, fluorescence | Potency, µM (highest dose often 36.5 µM), without a hit: top-dose activity change, negative = inhibition, usual class: inhibitors | actives 0.46% (n = 330,000) | AID 720580, 2013; calls by dose curve; tested in A549 cells; also: potency is read from the fitted curve at half-maximal effect; % is scaled to controls: 0 for no effect and ±100 for the full control effect; nearly all actives have a fitted effect of over 30% in size
Flu NS1 inh: Assay for Inhibitors of Influenza NS1 Protein Function: Hit Validation; 1,400 tested, under 10 active; activity change, negative = inhibition, % at 32.9 µM; AID 492980, 2010; influenza NS1 function cell assay, 15-point titration; shares compounds with NS1 inh; calls by dose curve; also: 0% is about no effect
PR8 titer: Assay for Inhibitors of Influenza NS1 Protein Function: Influenza virus replication assay in MDCK cells infected with virus A/PR/8/34; virus titer (log TCID50), log10 TCID50 at 5 µM; shares compounds with NS1 inh; actives 30% (n = 95); MDCK infected influenza A/PR/8/34, virus titer TCID50; hits give low values; call rule not given here
Active calls of the source: *; [ ] = dose if it differs, or a comment. Only some compounds are listed: those with a hit (about 11% of all), similar ones and a draw of the others. Unless noted, calls follow the shape of the dose curve; as a rule, active = well fitted inhibition curve with a large enough effect; inconclusive = small, poorly fitted or top-dose-only effect, or another doubt; inactive = no such curve, though single readings can be large or run the other way.

`COc1cccc(-c2nnc(SCC(N)=O)n2-c2ccc(Cl)cc2)c1` gave NS1 inh inconclusive, HCV inh 7.7%, Pf growth 48h -1.7%, Vaccinia mCherry -19.1% and VACV Venus inh -6.3%.
For CCCCCCn1c(-c2ccco2)nc2oc3cc(OC)ccc3c(=O)c2c1=O the results were NS1 inh 12.6µM*, HCV inh inconclusive, Pf growth 48h 5.22µM*, Pf growth 96h inconclusive and Flu NS1 inh -37.3.
For Cc1cc(CN(C)C(=O)CC2C(=O)NCCN2Cc2ccc(F)c(F)c2)on1 (stereo unspecified) the results were NS1 inh 0.0%, HCV inh 7.9%, Pf growth 48h 5.2%, Vaccinia mCherry -4.4%, Pf growth 96h 23.5% and VACV Venus inh -2.9%.
CC(C)(C)N(Cc1ccccc1)C(=O)CCc1ccccc1 was read as NS1 inh inconclusive, HCV inh 4.4%, Pf growth 48h inconclusive, Vaccinia mCherry -0.8%, Pf growth 96h 13.1µM*, VACV Venus inh -11.3% and Flu NS1 inh -32.6.
Screening CC(=O)N1CCc2cc(S(=O)(=O)CCC(=O)N3CCN(c4ccccc4F)CC3)ccc21 returned NS1 inh -10.2%, HCV inh -2.4%, Pf growth 48h inconclusive, Vaccinia mCherry -12.5%, Pf growth 96h inconclusive and VACV Venus inh -10.6%.
For Cn1c(=O)c2c(nc(N/N=C/c3cccs3)n2C)n(C)c1=O the results were NS1 inh 3.1%, HCV inh 21.0%, Pf growth 48h inconclusive, Vaccinia mCherry inactive, Pf growth 96h inconclusive and VACV Venus inh -6.6%.
For O=C(CSc1ccc(Cl)cc1)NC1=NN(c2ccccc2)C(=O)C1 the results were NS1 inh 11.2µM*, HCV inh 11.5%, Pf growth 48h -5.8%, Vaccinia mCherry -25.7%, Pf growth 96h 0.0%, VACV Venus inh -18.2% and Flu NS1 inh 24.2.
CC1(C)N=C(N)NC(Nc2ccc(Br)cc2)=N1 was read as NS1 inh 7.94µM*, HCV inh -0.7%, Pf growth 48h 5.22µM* and Flu NS1 inh -0.8.
Screening CSc1nncc(/C(C)=N\Nc2ccccc2)n1 returned NS1 inh -76.3%, HCV inh -27.1%, Pf growth 48h 49.4%, Vaccinia mCherry inactive, Pf growth 96h -0.1% and VACV Venus inh -17.3%.
CC(=O)N=c1n(C)c2ccccc2n1CCOc1ccccc1 was read as NS1 inh inconclusive, HCV inh 23.7%, Pf growth 48h -1.2%, Vaccinia mCherry -15.0%, Pf growth 96h inconclusive, VACV Venus inh 1.3% and Flu NS1 inh -6.1.
Cc1nc(NC2=NCN(CCc3ccccc3)CN2)nc2ccccc12 was read as NS1 inh -7.4%, HCV inh 9.9% and Pf growth 48h inconclusive.
